In PubChem BioAssay AID1159580 (chemical genetic matrix, 2015):
In all, about 5,500 compounds went through this assay and about 2,000 (36%) were called active. Inconclusive results (about 18%) are left out. Cut-off read from the data, not from the text of the source: active = normalized growth mostly below about 0.91 (no sharp cut-off); inconclusive = no clear call, values can overlap the other calls; inactive = mostly above about 0.92. The list shows a part of the results.

Experiment: chemical genetic growth profiling, strain panel (AID 1159580);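 note: tested at 20 µM; growth read once vehicle control cultures reached saturation at 30 °C; 1 = growth at the plate median or of vehicle wells; lower values mean less growth of the strain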
Conditions: S. cerevisiae deletion strains, growth OD
[1] = locus YGR078C, strain PAC10, stronger effect = lower value
[2] = locus YNL322C, strain KRE1, stronger effect = lower value
[3] = locus YPL241C, strain CIN2, stronger effect = lower value
[4] = locus YDL101C, strain DUN1, stronger effect = lower value
[5] = locus YHR030C, strain SLT2, stronger effect = lower value
[6] = locus YAL013W, strain DEP1, stronger effect = lower value
[7] = locus YBR229C, strain ROT2, stronger effect = lower value
[8] = locus YCL061C, strain MRC1, stronger effect = lower value
[9] = locus YDR150W, strain NUM1, stronger effect = lower value
[10] = locus YEL061C, strain CIN8, stronger effect = lower value
[11] = locus YHR087W, strain rtc3, stronger effect = lower value
[12] = locus YJR043C, strain POL32, stronger effect = lower value
[13] = locus YJR075W, strain HOC1, stronger effect = lower value
[14] = locus YLR039C, strain RIC1, stronger effect = lower value
[15] = locus YLR058C, strain SHM2 (second series), stronger effect = lower value
[16] = locus YLR085C, strain ARP6, stronger effect = lower value
[17] = locus YLR262C, strain YPT6, stronger effect = lower value
[18] = locus YML094W, strain GIM5, stronger effect = lower value
[19] = locus YMR219W, strain ESC1, stronger effect = lower value
[20] = locus YMR263W, strain SAP30, stronger effect = lower value
[21] = locus YMR307W, strain GAS1, stronger effect = lower value
[22] = locus YNL153C, strain GIM3, stronger effect = lower value
[23] = locus YNL298W, strain CLA4 (second series), stronger effect = lower value
[24] = locus YNR030W, strain Alg12, stronger effect = lower value
[25] = locus YPL055C, strain LGE1, stronger effect = lower value
[26] = locus YPR135W, strain CTF4, stronger effect = lower value

Measured: normalized growth

CCCCS(=N)(=O)CC[C@H](N)C(=O)O (stereo partly specified)
inactive: locus YAL040C, strain CLN3, stronger effect = lower value 0.986 | locus YDR363W, strain ESC2, stronger effect = lower value 0.99 | locus YER002W, strain NOP16, stronger effect = lower value 1.01 | [1] 0.995 | locus YNL175C, strain NOP13, stronger effect = lower value 0.984 | locus YNL197C, strain WHI3, stronger effect = lower value 0.991 | locus YNL224C, strain SQS1, stronger effect = lower value 0.983 | [2] 0.994 | locus YOR083W, strain WHI5 (second series), stronger effect = lower value 0.977 | [3] 1

COc1ccc2c(c1)CCc1sc(NC(=O)c3ccco3)nc1-2
inactive: locus YAR019C, strain CDC15, stronger effect = lower value 0.957 | locus YBL105C, strain PKC1, stronger effect = lower value 0.961 | locus YBR135W, strain CKS1, stronger effect = lower value 0.953 | locus YBR136W, strain MEC1, stronger effect = lower value 0.969 | locus YBR160W, strain CDC28, stronger effect = lower value 0.965 | locus YDL017W, strain CDC7, stronger effect = lower value 0.971 | locus YDL028C, strain MPS1, stronger effect = lower value 0.971 | [4] 0.993 | locus YDL108W, strain KIN28, stronger effect = lower value 0.947 | locus YDL132W, strain cdc53, stronger effect = lower value 0.97 | locus YDL214C, strain PRR2, stronger effect = lower value 0.901 | locus YDR052C, strain DBF4, stronger effect = lower value 0.969 | locus YDR054C, strain cdc34, stronger effect = lower value 0.955 | locus YDR226W, strain ADK1, stronger effect = lower value 0.957 | locus YDR477W, strain SNF1, stronger effect = lower value 0.889 | locus YER123W, strain YCK3, stronger effect = lower value 0.858 | locus YER133W, strain GLC7, stronger effect = lower value 0.872 | locus YFL009W, strain cdc4, stronger effect = lower value 0.963 | locus YFL029C, strain CAK1, stronger effect = lower value 0.959 | locus YFR003C, strain YPI1, stronger effect = lower value 0.964 | locus YFR019W, strain FAB1, stronger effect = lower value 0.996 | locus YFR028C, strain CDC14, stronger effect = lower value 0.95 | locus YGR040W, strain KSS1, stronger effect = lower value 0.872 | locus YGR052W, strain FMP48, stronger effect = lower value 0.94 | locus YGR092W, strain DBF2, stronger effect = lower value 0.803 | locus YHR079C, strain IRE1, stronger effect = lower value 0.952 | locus YHR082C, strain KSP1, stronger effect = lower value 0.918 | locus YHR205W, strain SCH9, stronger effect = lower value 0.921 | locus YIL147C, strain SLN1, stronger effect = lower value 0.957 | locus YJL095W, strain BCK1, stronger effect = lower value 0.895 | locus YJL128C, strain PBS2, stronger effect = lower value 0.934 | locus YJL157C, strain FAR1, stronger effect = lower value 0.889 | locus YJR016C, strain ILV3, stronger effect = lower value 0.961 | locus YJR066W, strain TOR1 (second series), stronger effect = lower value 0.872 | locus YJR066W, strain TOR1, stronger effect = lower value 0.924 | locus YKL048C, strain ELM1, stronger effect = lower value 0.959 | locus YKL067W, strain YNK1, stronger effect = lower value 0.92 | locus YKL101W, strain HSL1, stronger effect = lower value 0.941 | locus YKL193C, strain SDS22, stronger effect = lower value 0.95 | locus YKL203C, strain TOR2, stronger effect = lower value 0.951 | locus YLR133W, strain CKI1, stronger effect = lower value 0.93 | locus YLR403W, strain SFP1, stronger effect = lower value 0.915 | locus YML070W, strain DAK1, stronger effect = lower value 0.88 | locus YMR001C, strain CDC5, stronger effect = lower value 0.946 | locus YMR205C, strain PFK2 (second series), stronger effect = lower value 0.927 | locus YMR277W, strain FCP1, stronger effect = lower value 0.954 | locus YNL006W, strain LST8, stronger effect = lower value 0.967 | locus YNL020C, strain ARK1, stronger effect = lower value 0.928 | locus YNL161W, strain CBK1, stronger effect = lower value 0.96 | locus YNL183C, strain NPR1, stronger effect = lower value 0.938 | locus YNL207W, strain RIO2, stronger effect = lower value 0.96 | locus YNL222W, strain SSU72, stronger effect = lower value 0.957 | locus YNL307C, strain MCK1 (second series), stronger effect = lower value 0.94 | locus YOL078W, strain AVO1, stronger effect = lower value 0.961 | locus YOL136C, strain PFK27, stronger effect = lower value 0.882 | locus YOR061W, strain CKA2, stronger effect = lower value 0.887 | locus YOR119C, strain RIO1, stronger effect = lower value 0.865 | locus YOR231W, strain MKK1, stronger effect = lower value 0.932 | locus YOR329C, strain SCD5, stronger effect = lower value 0.969 | locus YPL031C, strain PHO85, stronger effect = lower value 0.828 | locus YPL153C, strain RAD53, stronger effect = lower value 0.845 | locus YPL204W, strain HRR25, stronger effect = lower value 0.896 | locus YPL209C, strain IPL1, stronger effect = lower value 0.968 | locus YPL256C, strain CLN2, stronger effect = lower value 0.918 | locus YPR025C, strain CCL1, stronger effect = lower value 0.953 | locus YPR106W, strain ISR1, stronger effect = lower value 0.969 | locus YPR111W, strain DBF20, stronger effect = lower value 0.967 | strain NNK1, stronger effect = lower value 0.973 | strain TSCII, stronger effect = lower value 0.959
active: [5] 0.757 | locus YLR113W, strain HOG1, stronger effect = lower value 0.823

COc1ccc(C(=O)c2sc(Nc3ccccc3)nc2-c2ccccc2)cc1
inactive: [6] 0.999 | [7] 0.979 | [8] 1 | [4] 1 | [9] 1.01 | [10] 0.96 | [1] 0.994 | [5] 0.907 | [11] 0.958 | [12] 0.988 | [13] 0.975 | locus YKL190W, strain CNB1, stronger effect = lower value 0.997 | [14] 0.825 | [15] 1.02 | [16] 0.853 | [17] 0.993 | [18] 0.927 | [19] 0.976 | [20] 0.971 | [21] 0.925 | [22] 1.03 | [23] 0.953 | [2] 0.989 | [24] 0.913 | locus YOL006C, strain TOP1, stronger effect = lower value 0.893 | [25] 0.916 | [3] 0.898 | [26] 0.857

Cc1onc2c(=O)n(-c3ccccc3)nc(-c3ccccc3)c12
inactive: [6] 0.98 | [7] 0.983 | [8] 0.98 | [4] 0.954 | locus YDL134C, strain PPH21, stronger effect = lower value 0.981 | [9] 0.934 | [10] 0.968 | [1] 0.947 | [11] 0.978 | [12] 1.01 | [15] 0.984 | [18] 0.978 | [19] 0.955 | [20] 0.974 | [22] 1 | [23] 0.911 | [24] 0.945 | [25] 1.02 | [3] 0.959 | [26] 0.68
active: [5] 0.517 | [13] 0.622 | [14] 0.57 | [16] 0.769 | [17] 0.574 | [21] 0.568 | [2] 0.929
